Where a name gives a salt, the structure may show the parent alone. About 620 (11%) of roughly 5,800 compounds showed activity. Only a selection was taken, and actives are over-represented in it overall. Values without a mark were called inactive.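 The calls were made as follows: active = score above a cut-off or among the top three wells of a plate; in these data no inactive exceeds 0.85.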
Tested on: primary human hepatic stellate cells (donor 1)
Assay: scaled lipid accumulation score (0 = DMSO-like, 1 = nortriptyline-like); higher = stronger HSC inactivation (lipid re-accumulation), active = hit call of the paper
Conditions: 48 h
[1] = library stock concentration: 10 mM
[2] = library stock concentration: 3.33 mM
[3] = library stock concentration: 1 mM
[4] = library stock concentration: 80 uM
[5] = library stock concentration: 400 uM
[6] = library stock concentration: 2 mM

S=C(Nc1ccccc1)Nc1nccs1 [1-Phenyl-3-(2-thiazolyl)-2-thiourea]
scaled lipid accumulation score [1]: ≤ -0.055

COc1cccc(Nc2c(C(N)=O)cnc3c(C)cc(S(=O)(=O)c4cccc(C(=O)N(C)C)c4)cc23)c1
scaled lipid accumulation score [2]: ≤ 0
scaled lipid accumulation score [1]: ≤ 0

CCCCCC(O)C=CC1C(O)CC(=O)C1CCCCCCC(=O)O (centres undefined) [8-iso Prostaglandin E1]
scaled lipid accumulation score [3]: ≤ 0

CCCCCC(O)C=CC1C(O)CC(=O)C1CCCCCCC(=O)O [15(R)-Prostaglandin E1]
scaled lipid accumulation score [3]: ≤ 0

COc1cc(C)c(Sc2cnc(NC(=O)c3ccc(CNC(C)C(C)(C)C)cc3)s2)cc1C(=O)N1CCN(C(C)=O)CC1 (centres undefined)
scaled lipid accumulation score [4]: ≤ -0.009
scaled lipid accumulation score [5]: ≤ -0.009
scaled lipid accumulation score [6]: 0.095
scaled lipid accumulation score [1]: 0.769

COc1cc(C)c(Sc2cnc(NC(=O)c3ccc(CNC(C)C(C)C)cc3)s2)cc1C(=O)N1CCN(C(C)=O)CC1 (centres undefined) [listing 1 of 2 here]
scaled lipid accumulation score [4]: 0.006
scaled lipid accumulation score [5]: ≤ 0
scaled lipid accumulation score [6]: 0.398

COc1cc(C)c(Sc2cnc(NC(=O)c3ccc(CNC(C)C(C)C)cc3)s2)cc1C(=O)N1CCN(C(C)=O)CC1 (centres undefined) [listing 2 of 2 here]
scaled lipid accumulation score [1]: 0.891 (active)

C[C@@H](CN1CCC(Cc2ccccc2)CC1)[C@@H](O)c1ccc(O)cc1 [Ro 25-6981 hydrochloride]
scaled lipid accumulation score [1]: ≤ 0

CC(C(O)c1ccc(O)cc1)N1CCC(Cc2ccccc2)CC1 (centres undefined) [Ifenprodil tartrate]
scaled lipid accumulation score: 0.252

CC(C(O)c1ccc(O)cc1)N1CCC(Cc2ccccc2)CC1 (centres undefined) [Ifenprodil Tartrate]
scaled lipid accumulation score [2]: ≤ 0
scaled lipid accumulation score [1]: 0.077

CC(C(O)c1ccc(O)cc1)N1CCC(Cc2ccccc2)CC1 (centres undefined) [Ifenprodil]
scaled lipid accumulation score (library stock concentration: 6.1 mM): 0.223
scaled lipid accumulation score (library stock concentration: 9.6 mM): 0.096

C[C@@H](CN1CCC(Cc2ccccc2)CC1)[C@@H](O)c1ccc(O)cc1 [Ro 25-6981 maleate]
scaled lipid accumulation score [1]: 0.284

CC(C(O)c1ccc(O)cc1)N1CCC(Cc2ccccc2)CC1.CC(C(O)c1ccc(O)cc1)N1CCC(Cc2ccccc2)CC1.O=C(O)C(O)C(O)C(=O)O (centres undefined) [Ifenprodil tartrate]
scaled lipid accumulation score [1]: 1.11 (active)

CC(C(O)c1ccc(O)cc1)N1CCC(Cc2ccccc2)CC1 (centres undefined) [Ifenprodil hemitartrate]
scaled lipid accumulation score [1]: 0.45

Nc1nc(=S)c2ncn([C@@H]3O[C@H](CO)[C@@H](O)[C@H]3O)c2[nH]1 [Thioguanosine]
scaled lipid accumulation score: 0.076

CCCCC[C@H](O)/C=C/[C@@H]1[C@H](CCCCCCC(=O)O)[C@@H](O)C[C@H]1O [8-iso Prostaglandin F1.alpha.]
scaled lipid accumulation score [3]: ≤ 0
